{
  "source": "PubChem BioAssay",
  "note": "The source made the active and inactive calls. No rule for the calls is given here.",
  "data": [
    {"assay": "inhibitors of hydroxyurea-induced Chk1 phosphorylation, primary screen, imaging, HeLa, phospho-Chk1 antibody, percent positive cells (AID 1186)", "details": "hydroxyurea-induced phospho-Chk1 immunofluorescence imaging, higher = more signal", "values": [
      {"smiles": "CC(C)=CCCC(C)=CC(O)C1C=CC2C(=O)N(c3ccccc3)C(=O)C2N1Nc1ccc([N+](=O)[O-])cc1", "note": "(stereo not given)", "z-score": "0.458 (inactive)"},
      {"smiles": "COCCCNC(=O)[C@]1(Cc2ccccc2)N=C(c2ccc(OCCCO)cc2)O[C@@H]1c1ccccc1N=[N+]=[N-]", "z-score": "-1.82 (inactive)"},
      {"smiles": "COCCOC(=O)N1C(=O)[C@@]2(c3cc(C#CCC(C(=O)OC)C(=O)OC)ccc31)[C@H](c1ccc(OCCO)cc1)N1[C@H](c3ccccc3)[C@H](c3ccccc3)OC(=O)[C@H]1[C@@H]2C(N)=O", "z-score": "-0.154 (inactive)"},
      {"smiles": "CN(C)CCCN1C(=O)[C@@]2(Cc3ccccc31)c1ccccc1C(=O)N(Cc1ccccc1)[C@H]2c1ccc(CO)cc1", "z-score": "-0.384 (inactive)"},
      {"smiles": "CN(C)CCCCCCNC(=O)[C@@H]1C[C@@H]2C(=O)NCC(=O)N2[C@@H]1c1ccc(O)cc1", "z-score": "-0.425 (inactive)"},
      {"smiles": "O=[N+]([O-])c1ccc(C[n+]2ccc(-c3ccc(CO)cc3)cc2)o1", "z-score": "0.137 (inactive)"},
      {"smiles": "COC(=O)[C@]1(Cc2ccccc2CN=[N+]=[N-])N=C(c2ccc(OCCCO)cc2)O[C@@H]1c1ccccc1", "z-score": "-0.346 (inactive)"},
      {"smiles": "CCCCCCC#C[Si](O[C@H](c1ccccc1)c1cn(Cc2cccc(Cl)c2)nn1)(C(C)C)C(C)C", "z-score": "-0.195 (inactive)"},
      {"smiles": "CN1C(=O)C2C=CC(C(O)c3ccc(F)cc3)N(N3CCCCC3)C2C1=O", "note": "(stereo not given)", "z-score": "0.64 (inactive)"},
      {"smiles": "COc1ccc([Si](C)(C)[C@H]2[C@H](CC(=O)N3CCC[C@H]3CO)O[C@@]3(C(=O)N(Cc4ccc(N5C(=O)c6cccc7cccc5c67)cc4)c4ccccc43)[C@@H]2C)cc1", "z-score": "0.171 (inactive)"},
      {"smiles": "[N-]=[N+]=NCc1ccccc1[C@H]1OC(c2ccc(OCCCO)cc2)=N[C@@]1(Cc1ccccc1N=[N+]=[N-])C(=O)N1CCCCC1", "z-score": "-0.335 (inactive)"},
      {"smiles": "O=C1c2ccccc2C(=O)C2CC([C@H]3Oc4ccccc4S(=O)(=O)N4CCC[C@@H]34)=CCC12", "note": "(stereo not given in full)", "z-score": "-0.278 (inactive)"},
      {"smiles": "C[C@H]1ON(c2ccccc2)[C@@H](c2ccccc2)[C@@H]1C(=O)N1C(=O)OC[C@@H]1c1ccccc1", "z-score": "-0.134 (inactive)"},
      {"smiles": "CN(C)C(=O)[C@@]1(CCC(=O)OC(C)(C)C)COC(c2ccc(OCCCO)cc2)=N1", "z-score": "-0.0526 (inactive)"},
      {"smiles": "Cc1ccc(S[C@]2(C(=O)O)CC(=O)N(C3CCCCC3)[C@@H]2c2ccc(CO)cc2)cc1", "z-score": "-0.643 (inactive)"},
      {"smiles": "CC(C)CCC[C@@H](C)[C@H]1CC[C@@]2(C)C3=C(CC[C@]12C)[C@@]1(C)CC[C@H](OC(=O)c2ccc(N)cc2)C(C)(C)C1CC3", "note": "(stereo not given in full)", "z-score": "-0.516 (inactive)"},
      {"smiles": "C=CC[C@@]1(C(=O)NCCN2CCOCC2)N=C(c2ccc(OCCCO)cc2)O[C@@H]1c1ccccc1", "z-score": "0.426 (inactive)"},
      {"smiles": "C=CCC(OC(C)=O)[C@@H]1[C@@H](N(Cc2cccc3ccccc23)C(=O)Cc2ccc(F)cc2)c2cc(OCCCO)ccc2N1C(=O)Cc1ccc(OC)cc1", "note": "(stereo not given in full)", "z-score": "-0.0456 (inactive)"},
      {"smiles": "COc1ccc(C#Cc2ccc3c(c2)[C@]2(C(=O)N3)[C@H](C(N)=O)[C@H]3C(=O)O[C@H](c4ccccc4)[C@H](c4ccccc4)N3[C@@H]2c2ccc(O)cc2)cc1", "z-score": "-0.607 (inactive)"},
      {"smiles": "CCOC(=O)C1=CC[C@@H](c2ccc(N(CC)CC)cc2)N(S(=O)(=O)c2ccc(C)cc2)[C@H]1c1ccc([N+](=O)[O-])cc1", "z-score": "0.0638 (inactive)"},
      {"smiles": "COC(=O)[C@@]1(Cc2ccc(F)cc2)[C@H]2c3cc(C(=O)N4CCCC4)n(Cc4ccccc4)c3C[C@H]2CN1C(=O)c1ccccc1", "z-score": "-0.0167 (inactive)"},
      {"smiles": "O=C1O[C@H](c2ccccc2)[C@H](c2ccccc2)N2[C@H]1[C@@H](C(=O)N1CCCCCCC1)[C@]1(C(=O)Nc3ccccc31)[C@H]2c1ccc(O)cc1", "z-score": "0.323 (inactive)"},
      {"smiles": "COc1cc(NN2C(C(O)c3ccc(I)cc3)C=CC3C(=O)N(C)C(=O)C32)cc(OC)c1OC", "note": "(stereo not given)", "z-score": "-0.297 (inactive)"},
      {"smiles": "C=CCC(OC(C)=O)[C@@H]1[C@@H](N(Cc2ccc(-c3ccccc3)cc2)C(=O)c2cccc3ccccc23)c2cc(OCCCO)ccc2N1C(=O)c1ccc2ccccc2n1", "note": "(stereo not given in full)", "z-score": "-0.606 (inactive)"},
      {"smiles": "COC(=O)c1c(CC[C@@H](CO)NC(=O)N[C@@H](C)Cn2cc(C3(O)CCCC3)nn2)oc(C(C)=O)c1C(=O)OC", "z-score": "1.1 (inactive)"},
      {"smiles": "COC(=O)C(CC#Cc1ccc2c(c1)[C@]1(C(=O)N2)[C@H](c2ccc(O)cc2)N2[C@H](c3ccccc3)[C@H](c3ccccc3)OC(=O)[C@H]2[C@@H]1C(N)=O)C(=O)OC", "z-score": "-0.174 (inactive)"},
      {"smiles": "COC(=O)[C@@]1(Cc2ccc(F)cc2)[C@H]2c3cc(C(=O)N(C)C)n(Cc4ccc(C)c(F)c4F)c3C[C@H]2CN1C(=O)c1ccccc1", "z-score": "-0.014 (inactive)"},
      {"smiles": "COc1ccc(C#Cc2ccc3c(c2)[C@]2(C(=O)N3)[C@H](c3ccc(OCCO)cc3)N3[C@H](c4ccccc4)[C@H](c4ccccc4)OC(=O)[C@H]3[C@@H]2C(=O)N2CCN(c3ncccn3)CC2)cc1", "z-score": "-0.246 (inactive)"},
      {"smiles": "COC(=O)[C@@]1(Cc2ccccc2)[C@H]2c3cc(C(=O)N(C)C)n(Cc4ccccn4)c3C[C@H]2CN1C(=O)c1ccccc1", "z-score": "0.545 (inactive)"},
      {"smiles": "C/C=C/[C@@H](CCn1cc([C@H](O)c2ccccc2)nn1)[Si](C)(C)c1ccc(OC)cc1", "z-score": "0.546 (inactive)"},
      {"smiles": "N#Cc1ccc(NN2C(C(O)c3ccco3)C=CC3C(=O)N(c4ccccc4)C(=O)C32)cc1", "note": "(stereo not given)", "z-score": "-0.124 (inactive)"},
      {"smiles": "C#CCOC(=O)N[C@H](C=CCCCC)c1ccccc1", "z-score": "0.163 (inactive)"},
      {"smiles": "[N-]=[N+]=Nc1ccccc1[C@@H]1OC(c2ccc(OCCCO)cc2)=N[C@]1(CCS(=O)(=O)c1ccccc1)C(=O)NCc1ccccc1", "z-score": "-0.228 (inactive)"},
      {"smiles": "COc1cc(C(O)C2C=CC3C(=O)NC(=O)C3N2Nc2ccc(Cl)cc2Cl)cc(OC)c1OC", "note": "(stereo not given)", "z-score": "0.136 (inactive)"},
      {"smiles": "C=CCN1C(=O)[C@@]2(O[C@@H](CCn3cc([C@H](O)c4ccccc4)nn3)[C@H]([Si](C)(C)c3ccc(OC)cc3)[C@H]2C)c2cc(NC(=O)c3ccc(OC)cc3)ccc21", "z-score": "0.24 (inactive)"}
    ]}
  ]
}
